Experimental findings from article PMC7862700, “An all-to-all approach to the identification of sequence-specific readers for epigenetic DNA modifications on cytosine” are described below.

Common to all, as to assay: DAPPL (digital affinity profiling via proximity ligation, sequencing); 10 mM Tris-HCl pH 7.5, 50 mM NaCl, 1 mM DTT, 4% glycerol, room temperature, 30 min; GST-TFs on glutathione beads, 16-mer random dsDNA library, 0.1% formaldehyde crosslink after washing; high values mean tight binding
Common to all, as to conditions: protein: recombinant; tags: N-terminal GST; dsDNA, one strand shown

One test deals with T1, FLI1 (Homo sapiens, UniProt Q01543 1-452).
T1 sequence: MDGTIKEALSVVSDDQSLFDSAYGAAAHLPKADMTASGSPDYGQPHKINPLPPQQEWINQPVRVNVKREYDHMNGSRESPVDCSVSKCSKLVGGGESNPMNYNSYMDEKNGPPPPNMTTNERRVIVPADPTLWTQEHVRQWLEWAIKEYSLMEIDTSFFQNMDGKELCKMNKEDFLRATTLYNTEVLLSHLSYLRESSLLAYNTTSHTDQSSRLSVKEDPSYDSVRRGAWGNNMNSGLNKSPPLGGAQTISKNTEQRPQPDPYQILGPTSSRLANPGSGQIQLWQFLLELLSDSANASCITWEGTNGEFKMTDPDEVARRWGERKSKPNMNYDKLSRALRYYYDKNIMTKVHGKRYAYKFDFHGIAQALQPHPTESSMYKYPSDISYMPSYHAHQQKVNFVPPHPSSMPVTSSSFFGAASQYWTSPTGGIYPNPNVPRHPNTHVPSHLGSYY
The method, boiled down: (§1)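 Pools were built from human transcription factors expressed in yeast as GST fusions, captured on glutathione beads and DNA-barcoded, along with a tag-only sample. Incubation with 200 nmole of a 16-mer random double-stranded DNA library lasted 30 min at room temperature in Tris/NaCl/DTT/glycerol buffer, and was followed by washing, 0.1% formaldehyde crosslinking, proximity ligation, PCR amplification and Illumina NextSeq500 sequencing. Binding signal is the quotient of each hexamer's read frequency for a factor and its frequency for the tag-only sample.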

The target in a further test is T2, ELK1 (Homo sapiens, UniProt P19419 1-428).
T2 sequence: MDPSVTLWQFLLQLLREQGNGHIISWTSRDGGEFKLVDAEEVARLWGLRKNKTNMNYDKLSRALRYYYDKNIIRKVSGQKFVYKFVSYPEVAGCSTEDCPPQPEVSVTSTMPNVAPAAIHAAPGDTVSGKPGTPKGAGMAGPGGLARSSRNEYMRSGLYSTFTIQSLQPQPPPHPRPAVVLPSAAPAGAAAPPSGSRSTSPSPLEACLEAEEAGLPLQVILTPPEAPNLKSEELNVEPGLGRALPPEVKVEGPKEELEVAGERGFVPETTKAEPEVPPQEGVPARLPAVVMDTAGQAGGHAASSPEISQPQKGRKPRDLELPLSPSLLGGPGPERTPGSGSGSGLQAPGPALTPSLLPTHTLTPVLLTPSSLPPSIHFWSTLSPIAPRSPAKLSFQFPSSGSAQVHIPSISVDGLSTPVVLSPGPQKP
An outline of the steps: as §1

For another test, the target named is T3, GABPA (Homo sapiens, UniProt Q06546 1-454).
T3 sequence: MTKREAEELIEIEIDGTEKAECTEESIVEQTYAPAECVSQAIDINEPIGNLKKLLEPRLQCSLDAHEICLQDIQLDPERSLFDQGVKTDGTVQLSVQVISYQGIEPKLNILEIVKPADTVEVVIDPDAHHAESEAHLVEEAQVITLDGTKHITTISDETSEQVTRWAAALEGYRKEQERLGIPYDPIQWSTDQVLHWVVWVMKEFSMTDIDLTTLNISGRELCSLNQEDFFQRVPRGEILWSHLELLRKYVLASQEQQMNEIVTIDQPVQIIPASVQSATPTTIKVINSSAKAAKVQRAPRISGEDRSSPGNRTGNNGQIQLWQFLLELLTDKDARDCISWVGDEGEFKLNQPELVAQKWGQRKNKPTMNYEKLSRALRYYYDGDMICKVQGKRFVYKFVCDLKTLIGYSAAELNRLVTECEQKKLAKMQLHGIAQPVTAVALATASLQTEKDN
An outline of the steps: as §1

Another test has as its target T4, ERG (Homo sapiens, UniProt P11308 1-479).
T4 sequence: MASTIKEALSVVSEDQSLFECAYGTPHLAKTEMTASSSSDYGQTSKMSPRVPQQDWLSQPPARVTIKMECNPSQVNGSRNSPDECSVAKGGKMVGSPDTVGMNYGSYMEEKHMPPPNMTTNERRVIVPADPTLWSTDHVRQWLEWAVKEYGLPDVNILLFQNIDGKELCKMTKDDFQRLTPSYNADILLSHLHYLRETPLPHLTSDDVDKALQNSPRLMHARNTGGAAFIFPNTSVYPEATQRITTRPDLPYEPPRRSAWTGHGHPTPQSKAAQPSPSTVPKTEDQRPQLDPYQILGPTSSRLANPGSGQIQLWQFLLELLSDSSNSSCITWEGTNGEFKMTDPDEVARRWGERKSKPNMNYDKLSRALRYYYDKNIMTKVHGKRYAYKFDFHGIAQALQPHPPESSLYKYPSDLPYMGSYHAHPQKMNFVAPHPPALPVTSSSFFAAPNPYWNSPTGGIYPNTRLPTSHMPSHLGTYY
The method, boiled down:
as §1

For another test, the target named is ELF1 (Homo sapiens, UniProt P32519 1-619). The method, boiled down:
as §1

In another test the target is T5, EHF (Homo sapiens, UniProt Q9NZC4 1-300).
T5 sequence: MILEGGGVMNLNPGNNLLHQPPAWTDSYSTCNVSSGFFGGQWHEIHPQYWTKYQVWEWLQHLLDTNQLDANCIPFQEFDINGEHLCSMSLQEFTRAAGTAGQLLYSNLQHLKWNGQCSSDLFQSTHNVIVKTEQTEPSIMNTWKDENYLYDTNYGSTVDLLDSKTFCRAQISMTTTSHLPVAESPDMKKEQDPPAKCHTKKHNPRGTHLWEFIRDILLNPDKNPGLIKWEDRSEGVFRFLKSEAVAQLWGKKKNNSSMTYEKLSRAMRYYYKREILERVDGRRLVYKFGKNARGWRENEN
The method, boiled down:
as §1

The target in another test is SPI1 (Homo sapiens, UniProt P17947 1-270). An outline of the steps: as §1
In the next test the target is T6, ELK3 (Homo sapiens, UniProt P41970 1-407).
T6 sequence: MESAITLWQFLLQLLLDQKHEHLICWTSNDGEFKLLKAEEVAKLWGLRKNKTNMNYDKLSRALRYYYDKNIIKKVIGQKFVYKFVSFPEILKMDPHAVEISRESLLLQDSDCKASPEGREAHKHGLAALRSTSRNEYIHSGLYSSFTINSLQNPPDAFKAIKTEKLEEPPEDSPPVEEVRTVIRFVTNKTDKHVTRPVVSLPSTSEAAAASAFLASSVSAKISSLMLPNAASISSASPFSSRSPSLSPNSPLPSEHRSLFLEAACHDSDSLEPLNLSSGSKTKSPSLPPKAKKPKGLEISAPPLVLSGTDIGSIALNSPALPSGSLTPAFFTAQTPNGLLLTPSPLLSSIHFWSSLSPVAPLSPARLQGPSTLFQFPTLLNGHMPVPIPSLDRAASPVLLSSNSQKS
The method, boiled down:
as §1

Another test concerns the target T7, FEV (Homo sapiens, UniProt Q99581 1-238).
T7 sequence: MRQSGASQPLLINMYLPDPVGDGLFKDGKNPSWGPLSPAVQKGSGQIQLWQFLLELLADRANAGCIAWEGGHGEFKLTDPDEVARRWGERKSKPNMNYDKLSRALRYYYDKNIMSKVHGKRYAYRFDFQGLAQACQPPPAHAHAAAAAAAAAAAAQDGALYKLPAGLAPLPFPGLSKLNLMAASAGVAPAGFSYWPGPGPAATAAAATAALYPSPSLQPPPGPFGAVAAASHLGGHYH
An outline of the steps:
as §1

The target in another test is ETV5 (Homo sapiens, UniProt P41161 1-510). An outline of the steps: as §1
Sequence of ETV5 (P41161 whole entry): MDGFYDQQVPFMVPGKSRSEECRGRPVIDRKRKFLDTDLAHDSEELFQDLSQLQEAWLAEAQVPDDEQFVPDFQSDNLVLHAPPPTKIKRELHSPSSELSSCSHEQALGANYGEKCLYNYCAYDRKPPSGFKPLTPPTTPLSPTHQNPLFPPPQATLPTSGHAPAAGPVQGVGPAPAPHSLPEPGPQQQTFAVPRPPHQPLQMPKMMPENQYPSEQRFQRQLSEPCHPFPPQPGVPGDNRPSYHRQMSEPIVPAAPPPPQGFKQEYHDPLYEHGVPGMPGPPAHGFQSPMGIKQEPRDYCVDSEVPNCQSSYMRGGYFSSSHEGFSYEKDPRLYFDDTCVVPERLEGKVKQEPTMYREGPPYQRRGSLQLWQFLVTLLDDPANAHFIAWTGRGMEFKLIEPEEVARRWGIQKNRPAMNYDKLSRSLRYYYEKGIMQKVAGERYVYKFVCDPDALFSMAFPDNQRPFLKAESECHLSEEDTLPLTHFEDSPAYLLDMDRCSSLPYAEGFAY
A further test concerns the target ELF4 (Homo sapiens, UniProt Q99607 1-663). An outline of the steps: as §1
For the next test, the target named is ETV1 (Homo sapiens, UniProt P50549 1-477). The method, boiled down:
as §1

Another test deals with T8, ERF (Homo sapiens, UniProt P50548 1-548).
T8 sequence: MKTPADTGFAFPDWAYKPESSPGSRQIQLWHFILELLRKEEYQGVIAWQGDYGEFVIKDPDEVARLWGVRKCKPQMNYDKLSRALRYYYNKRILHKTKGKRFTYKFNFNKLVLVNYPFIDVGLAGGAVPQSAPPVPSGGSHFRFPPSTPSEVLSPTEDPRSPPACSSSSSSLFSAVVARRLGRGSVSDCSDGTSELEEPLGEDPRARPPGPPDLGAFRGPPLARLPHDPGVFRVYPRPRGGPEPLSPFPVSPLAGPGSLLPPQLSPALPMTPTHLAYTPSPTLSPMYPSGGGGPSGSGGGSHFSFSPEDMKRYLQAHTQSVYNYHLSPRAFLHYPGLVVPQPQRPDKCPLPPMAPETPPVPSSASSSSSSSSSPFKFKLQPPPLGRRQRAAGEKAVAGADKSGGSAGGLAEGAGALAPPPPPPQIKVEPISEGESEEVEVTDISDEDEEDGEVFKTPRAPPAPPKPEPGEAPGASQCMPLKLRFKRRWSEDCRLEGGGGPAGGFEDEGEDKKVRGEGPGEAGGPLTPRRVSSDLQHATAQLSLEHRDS
The method, boiled down: as §1

The target of the next test is T9, ETV3L (Homo sapiens, UniProt Q6ZN32 1-361).
T9 sequence: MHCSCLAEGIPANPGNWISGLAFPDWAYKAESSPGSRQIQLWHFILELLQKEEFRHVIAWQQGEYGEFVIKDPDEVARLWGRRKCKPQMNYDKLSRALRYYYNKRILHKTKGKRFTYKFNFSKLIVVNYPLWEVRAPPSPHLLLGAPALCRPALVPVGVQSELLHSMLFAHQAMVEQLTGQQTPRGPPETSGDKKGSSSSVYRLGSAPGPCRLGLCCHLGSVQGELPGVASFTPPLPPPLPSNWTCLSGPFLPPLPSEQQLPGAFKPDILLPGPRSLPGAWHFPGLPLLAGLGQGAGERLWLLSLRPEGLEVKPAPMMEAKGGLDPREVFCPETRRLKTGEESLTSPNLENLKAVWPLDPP
The method, boiled down:
as §1

For a further test, the target named is T10, ETS2 (Homo sapiens, UniProt P15036 1-469).
T10 sequence: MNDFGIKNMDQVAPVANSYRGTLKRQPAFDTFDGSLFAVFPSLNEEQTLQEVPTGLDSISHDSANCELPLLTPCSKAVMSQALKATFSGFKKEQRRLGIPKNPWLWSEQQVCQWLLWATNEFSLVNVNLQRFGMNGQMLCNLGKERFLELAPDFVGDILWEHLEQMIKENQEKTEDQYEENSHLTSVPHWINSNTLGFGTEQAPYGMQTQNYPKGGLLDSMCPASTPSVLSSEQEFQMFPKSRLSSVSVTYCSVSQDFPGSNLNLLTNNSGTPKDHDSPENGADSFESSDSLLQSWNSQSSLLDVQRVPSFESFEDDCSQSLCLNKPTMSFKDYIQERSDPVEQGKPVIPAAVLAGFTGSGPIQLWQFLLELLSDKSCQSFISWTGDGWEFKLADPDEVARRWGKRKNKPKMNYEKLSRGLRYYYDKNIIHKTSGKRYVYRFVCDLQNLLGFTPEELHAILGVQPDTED
An outline of the steps:
as §1

In a further test the target is T11, ELF5 (Homo sapiens, UniProt Q9UKW6-2 1-255).
T11 sequence: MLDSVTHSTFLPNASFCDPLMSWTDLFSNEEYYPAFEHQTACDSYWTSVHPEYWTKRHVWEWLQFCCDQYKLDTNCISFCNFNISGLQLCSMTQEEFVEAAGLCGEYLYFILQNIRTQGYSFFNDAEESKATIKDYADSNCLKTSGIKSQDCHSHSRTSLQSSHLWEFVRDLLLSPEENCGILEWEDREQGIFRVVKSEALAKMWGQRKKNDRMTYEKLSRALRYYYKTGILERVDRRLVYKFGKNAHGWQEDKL
An outline of the steps: as §1

In a further test the target is T12, ETV3 (Homo sapiens, UniProt P41162-2 1-143).
T12 sequence: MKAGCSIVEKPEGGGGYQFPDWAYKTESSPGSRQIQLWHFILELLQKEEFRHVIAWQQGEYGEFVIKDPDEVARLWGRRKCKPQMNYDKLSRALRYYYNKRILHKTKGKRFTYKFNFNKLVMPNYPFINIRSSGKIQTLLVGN
The method, boiled down: as §1

The target of a further test is ETV6 (Homo sapiens, UniProt P41212 1-452). The method, boiled down:
as §1

Sequence of ETV1 (P50549 whole entry): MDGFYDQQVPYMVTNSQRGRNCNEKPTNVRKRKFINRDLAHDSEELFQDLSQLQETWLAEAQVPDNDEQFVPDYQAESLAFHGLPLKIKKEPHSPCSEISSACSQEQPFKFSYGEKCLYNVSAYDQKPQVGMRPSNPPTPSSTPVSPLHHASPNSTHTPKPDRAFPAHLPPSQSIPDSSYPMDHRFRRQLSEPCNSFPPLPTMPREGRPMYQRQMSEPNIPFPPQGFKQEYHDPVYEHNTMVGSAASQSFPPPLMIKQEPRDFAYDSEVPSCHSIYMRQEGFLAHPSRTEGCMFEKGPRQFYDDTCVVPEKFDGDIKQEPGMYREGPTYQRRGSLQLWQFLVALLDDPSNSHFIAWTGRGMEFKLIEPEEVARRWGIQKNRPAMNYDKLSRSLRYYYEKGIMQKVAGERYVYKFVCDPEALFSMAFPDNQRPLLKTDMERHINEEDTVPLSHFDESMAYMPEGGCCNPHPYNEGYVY
Sequence of ETV6 (P41212 whole entry): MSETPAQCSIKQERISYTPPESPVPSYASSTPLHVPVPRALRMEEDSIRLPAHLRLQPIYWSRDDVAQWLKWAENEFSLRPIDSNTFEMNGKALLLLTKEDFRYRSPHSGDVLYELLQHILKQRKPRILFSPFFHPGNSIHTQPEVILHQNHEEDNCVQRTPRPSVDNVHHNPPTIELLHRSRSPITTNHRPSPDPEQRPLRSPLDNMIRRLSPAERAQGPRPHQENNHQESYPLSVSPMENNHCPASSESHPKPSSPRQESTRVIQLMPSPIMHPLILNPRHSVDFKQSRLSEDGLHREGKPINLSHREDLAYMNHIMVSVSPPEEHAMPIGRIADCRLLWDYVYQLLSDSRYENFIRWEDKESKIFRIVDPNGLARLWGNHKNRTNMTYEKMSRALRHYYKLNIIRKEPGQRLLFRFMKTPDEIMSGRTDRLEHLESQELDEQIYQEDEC
Sequence of ELF4 (Q99607 whole entry): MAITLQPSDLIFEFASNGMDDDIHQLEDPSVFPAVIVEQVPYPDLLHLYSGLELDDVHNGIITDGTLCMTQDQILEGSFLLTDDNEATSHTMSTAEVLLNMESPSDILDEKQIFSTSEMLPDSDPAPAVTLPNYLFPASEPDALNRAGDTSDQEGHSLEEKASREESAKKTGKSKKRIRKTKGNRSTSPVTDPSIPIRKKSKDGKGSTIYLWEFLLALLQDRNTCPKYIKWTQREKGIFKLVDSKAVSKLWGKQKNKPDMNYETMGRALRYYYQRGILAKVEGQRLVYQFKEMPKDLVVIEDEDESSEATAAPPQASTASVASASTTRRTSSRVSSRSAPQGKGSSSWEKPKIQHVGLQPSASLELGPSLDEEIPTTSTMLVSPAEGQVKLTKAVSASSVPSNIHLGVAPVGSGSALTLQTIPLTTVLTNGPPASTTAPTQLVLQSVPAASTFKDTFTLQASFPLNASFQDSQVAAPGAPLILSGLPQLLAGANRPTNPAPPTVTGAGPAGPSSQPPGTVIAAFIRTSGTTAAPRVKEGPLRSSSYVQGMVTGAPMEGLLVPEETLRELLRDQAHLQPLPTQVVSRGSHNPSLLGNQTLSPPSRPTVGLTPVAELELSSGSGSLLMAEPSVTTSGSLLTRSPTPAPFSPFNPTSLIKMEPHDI
Sequence of ELF1 (P32519 whole entry): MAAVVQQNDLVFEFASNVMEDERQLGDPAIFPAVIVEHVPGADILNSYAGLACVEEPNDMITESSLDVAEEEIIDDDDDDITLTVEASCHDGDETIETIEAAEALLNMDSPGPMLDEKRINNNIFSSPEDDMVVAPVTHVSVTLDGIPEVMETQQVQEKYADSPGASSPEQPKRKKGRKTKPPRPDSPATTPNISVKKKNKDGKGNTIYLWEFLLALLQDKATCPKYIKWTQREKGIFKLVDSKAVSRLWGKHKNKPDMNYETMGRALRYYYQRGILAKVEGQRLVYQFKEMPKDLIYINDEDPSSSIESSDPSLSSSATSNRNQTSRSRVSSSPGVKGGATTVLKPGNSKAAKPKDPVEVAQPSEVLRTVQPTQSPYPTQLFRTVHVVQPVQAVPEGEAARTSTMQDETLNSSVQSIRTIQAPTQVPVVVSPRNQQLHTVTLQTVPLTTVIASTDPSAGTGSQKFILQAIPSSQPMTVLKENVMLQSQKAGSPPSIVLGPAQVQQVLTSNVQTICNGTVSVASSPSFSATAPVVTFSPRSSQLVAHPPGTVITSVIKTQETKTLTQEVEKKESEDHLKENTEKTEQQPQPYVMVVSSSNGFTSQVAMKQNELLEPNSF

For the sequence CACATG, the binding signal with FLI1 was 1.18 fold enrichment (6-mer frequency, TF over GST control); with ELK1, 1.1 fold enrichment (6-mer frequency, TF over GST control); in the test with GABPA, 1.07 fold enrichment (6-mer frequency, TF over GST control); with ERG, 1.07 fold enrichment (6-mer frequency, TF over GST control); in the test with ELF1, 1.16 fold enrichment (6-mer frequency, TF over GST control); in the test with EHF, 1.16 fold enrichment (6-mer frequency, TF over GST control). The binding signal was 1.11 fold enrichment (6-mer frequency, TF over GST control) with SPI1; 1.14 fold enrichment (6-mer frequency, TF over GST control) with ELK3; 1.11 fold enrichment (6-mer frequency, TF over GST control) with FEV; 1.1 fold enrichment (6-mer frequency, TF over GST control) in the test with ETV5; 1.09 fold enrichment (6-mer frequency, TF over GST control) with ELF4; 1.1 fold enrichment (6-mer frequency, TF over GST control) with ETV1. The binding signal with ERF is 1.12 fold enrichment (6-mer frequency, TF over GST control); with ETV3L it was 1.03 fold enrichment (6-mer frequency, TF over GST control); with ETS2 it was 1.11 fold enrichment (6-mer frequency, TF over GST control); in the test with ELF5, 1.02 fold enrichment (6-mer frequency, TF over GST control); with ETV3 it was 1.07 fold enrichment (6-mer frequency, TF over GST control); in the test with ETV6 it was 1.06 fold enrichment (6-mer frequency, TF over GST control).
